Laboratory results taken from PubChem BioAssay AID1159580 (chemical genetic matrix, 2015).
Where “and” joins values, the source holds several entries; their conditions need not be identical. Equal values may be shown once. The whole screen tested about 5,500 compounds, of which about 2,000 (36%) were called active. Inconclusive results (about 18%) are left out. Cut-off read from the data, not from the text of the source: active = normalized growth mostly below about 0.91 (no sharp cut-off); inconclusive = no clear call, values can overlap the other calls; inactive = mostly above about 0.92. This is one part of the list.

Assay: chemical genetic growth profiling, strain panel (AID 1159580);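 note: tested at 20 µM; growth read once vehicle control cultures reached saturation at 30 °C; 1 = growth at the plate median or of vehicle wells; lower values mean less growth of the strain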
Conditions: S. cerevisiae deletion strains, growth OD

Measured: normalized growth

CCOC(=O)[C@H](CCc1ccccc1)N[C@@H](C)C(=O)N1[C@H](C(=O)O)C[C@@H]2CCC[C@@H]21
inactive: locus YAL013W, strain DEP1, hits give low values 1.01 | locus YAL021C, strain ccr4, hits give low values 1.01 | locus YAL026C, strain drs2, hits give low values 0.985 | locus YAL030W, strain snc1, hits give low values 0.995 | locus YBL061C, strain skt5, hits give low values 0.984 | locus YBR009C, strain hhf1, hits give low values 0.995 | locus YBR021W, strain FUR4, hits give low values 1 | locus YBR023C, strain chs3, hits give low values 0.983 | locus YBR171W, strain sec66, hits give low values 0.971 | locus YBR229C, strain ROT2, hits give low values 1.01 | locus YBR231C, strain swc5, hits give low values 0.982 | locus YBR279W, strain paf1, hits give low values 0.979 | locus YCL011C, strain gbp2, hits give low values 0.981 | locus YCL016C, strain dcc1, hits give low values 0.985 | locus YCL029C, strain bik1, hits give low values 1.01 | locus YCL061C, strain MRC1, hits give low values 0.982 | locus YCL069W, strain vba3, hits give low values 0.977 | locus YCR088W, strain abp1, hits give low values 0.978 | locus YDL005C, strain med2, hits give low values 0.981 | locus YDL035C, strain GPR1, hits give low values 1.01 | locus YDL040C, strain nat1, hits give low values 0.981 | locus YDL074C, strain BRE1, hits give low values 1.02 | locus YDL101C, strain DUN1, hits give low values 1.01 | locus YDL134C, strain PPH21, hits give low values 1.01 | locus YDL185W, strain tfp1, hits give low values 0.998 | locus YDL192W, strain arf1, hits give low values 1.02 | locus YDR001C, strain nth1, hits give low values 0.978 | locus YDR069C, strain doa4, hits give low values 1.01 | locus YDR101C, strain arx1, hits give low values 1.01 | locus YDR137W, strain rgp1, hits give low values 0.946 | locus YDR150W, strain NUM1, hits give low values 1.01 | locus YDR159W, strain sac3, hits give low values 0.987 | locus YDR162C, strain NBP2, hits give low values 1.03 | locus YDR195W, strain ref2 0.97 | locus YDR297W, strain sur2, hits give low values 0.981 | locus YDR318W, strain mcm21, hits give low values 1.02 | locus YDR334W, strain swr1, hits give low values 0.978 | locus YDR335W, strain msn5, hits give low values 0.985 | locus YDR388W, hits give low values 1.01 | locus YDR392W, strain spt3, hits give low values 0.974 | locus YDR502C, strain sam2, hits give low values 1.01 | locus YEL003W, strain gim4, hits give low values 0.981 | locus YEL037C, strain rad23, hits give low values 0.982 | locus YEL061C, strain CIN8 (second series), hits give low values 0.98 | locus YEL061C, strain CIN8, hits give low values 1.01 | locus YER015W, strain faa2, hits give low values 0.989 | locus YER016W, strain bim1, hits give low values 0.993 | locus YER110C, hits give low values 1.01 | locus YER111C, strain swi4, hits give low values 0.976 | locus YER155C, strain BEM2 (second series), hits give low values 0.972 | locus YER155C, strain BEM2, hits give low values 1 | locus YER167W, strain BCK2, hits give low values 1.01 | locus YFR010W, strain ubp6, hits give low values 0.989 | locus YGL078C, strain dbp3, hits give low values 1.01 | locus YGL086W, strain mad1, hits give low values 1.02 | locus YGL167C, strain pmr1, hits give low values 0.979 | locus YGL173C, strain kem1, hits give low values 0.969 | locus YGL227W, strain vid30, hits give low values 0.979 | locus YGL240W, strain doc1, hits give low values 1 | locus YGL248W, strain PDE1, hits give low values 1.01 | locus YGL253W, strain hxk2, hits give low values 0.996 | locus YGR078C, strain PAC10, hits give low values 1.01 | locus YGR135W, strain pre9, hits give low values 1.02 | locus YGR229C, strain SMI1, hits give low values 1.01 | locus YGR252W, strain gcn5, hits give low values 1.03 | locus YHR013C, strain ard1, hits give low values 0.956 | locus YHR027C, strain rpn1, hits give low values 0.979 | locus YHR030C, strain SLT2, hits give low values 1 and 1.01 | locus YHR079C, strain IRE1 (second series), hits give low values 1.01 | locus YHR079C, strain IRE1, hits give low values 1 | locus YHR094C, strain hxt1, hits give low values 1.02 | locus YHR129C, strain ARP1, hits give low values 1.01 | locus YHR142W, strain chs7, hits give low values 0.971 | locus YHR200W, strain rpn10, hits give low values 1.02 | locus YIL066C, strain RNR3, hits give low values 1.01 | locus YIL073C, strain SPO22, hits give low values 1.07 | locus YIL125W, strain kgd1, hits give low values 1.03 | locus YIR030C, strain dcg1, hits give low values 1.02 | locus YJL092W, strain hpr5, hits give low values 0.981 | locus YJL095W, strain BCK1 (second series), hits give low values 0.985 | locus YJL095W, strain BCK1, hits give low values 1 and 0.991 | locus YJL115W, strain asf1, hits give low values 0.986 | locus YJL129C, strain trk1, hits give low values 0.987 | locus YJL134W, strain LCB3, hits give low values 1.01 | locus YJL154C, strain vps35, hits give low values 0.978 | locus YJL164C, strain tpk1, hits give low values 0.995 | locus YJL166W, strain qcr8, hits give low values 0.99 | locus YJL168C, strain set2, hits give low values 1.02 | locus YJL187C, strain SWE1 (second series), hits give low values 1.01 | locus YJL187C, strain SWE1, hits give low values 0.985 | locus YJR043C, strain POL32, hits give low values 1.01 | locus YJR066W, strain TOR1, hits give low values 0.955
